Laboratory results from publication PMC11006913.
Positions count from the first letter of the chain named.

Columns and labels:
Test in all cases: PBM; 200 nM protein, PBS
Conditions in all cases: dsDNA, one strand shown
PAX4 [1] = biological target: T1, PAX4 (Homo sapiens, UniProt O43316 9-242, R200K)
T1 sequence: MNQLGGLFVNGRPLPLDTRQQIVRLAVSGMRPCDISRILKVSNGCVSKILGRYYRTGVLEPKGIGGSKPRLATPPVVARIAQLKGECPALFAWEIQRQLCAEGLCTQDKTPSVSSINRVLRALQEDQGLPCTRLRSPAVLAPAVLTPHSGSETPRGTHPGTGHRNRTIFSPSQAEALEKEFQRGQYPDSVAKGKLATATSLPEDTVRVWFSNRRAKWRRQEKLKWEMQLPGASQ

PAX4 [2] = biological target: T2, PAX4 (Homo sapiens, UniProt O43316 9-242)
T2 sequence: T1 sequence with K192R

PAX4 [3] = biological target: T3, PAX4 (Homo sapiens, UniProt O43316 9-242, R200Q)
T3 sequence: T1 sequence with K192Q

PAX4 [4] = biological target: T4, PAX4 (Homo sapiens, UniProt O43316 9-242, F177V)
T4 sequence: T1 sequence with F169V, K192R

PAX4 [5] = biological target: T5, PAX4 (Homo sapiens, UniProt O43316 9-242, F177Y)
T5 sequence: T1 sequence with F169Y, K192R

PAX4 [6] = biological target: T6, PAX4 (Homo sapiens, UniProt O43316 9-242, R227W)
T6 sequence: T1 sequence with K192R, R219W

PRRX1 [7] = biological target: PRRX1 (Homo sapiens, UniProt P54821 80-166, F113S)
NKX2-6 [8] = biological target: T7, NKX2-6 (Homo sapiens, UniProt A6NCS4 118-204)
T7 sequence: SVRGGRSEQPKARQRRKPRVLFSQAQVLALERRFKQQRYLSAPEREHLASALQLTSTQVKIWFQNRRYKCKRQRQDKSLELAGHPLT

NKX2-6 [9] = biological target: T8, NKX2-6 (Homo sapiens, UniProt A6NCS4 118-204, F151L)
T8 sequence: T7 sequence with F34L

PRRX1 [10] = biological target: PRRX1 (Homo sapiens, UniProt P54821 80-166)
ALX1 [11] = biological target: ALX1 (Homo sapiens, UniProt Q15699 118-204, L144V)
ALX3 [12] = biological target: ALX3 (Homo sapiens, UniProt O95076 139-225, N203Q)
ALX1 [13] = biological target: ALX1 (Homo sapiens, UniProt Q15699 118-204, L144R)
ALX3 [14] = biological target: ALX3 (Homo sapiens, UniProt O95076 139-225)
ALX3 [15] = biological target: ALX3 (Homo sapiens, UniProt O95076 139-225, L168Q)
ALX3 [16] = biological target: ALX3 (Homo sapiens, UniProt O95076 139-225, L168V)
ALX1 [17] = biological target: ALX1 (Homo sapiens, UniProt Q15699 118-204)
ALX3 [18] = biological target: ALX3 (Homo sapiens, UniProt O95076 139-225, N203S)
HOXA2 [19] = biological target: HOXA2 (Homo sapiens, UniProt O43364 129-215, R185T)
HOXA2 [20] = biological target: HOXA2 (Homo sapiens, UniProt O43364 129-215, R185K)
HOXA2 [21] = biological target: HOXA2 (Homo sapiens, UniProt O43364 129-215, Y150S)
HOXA2 [22] = biological target: HOXA2 (Homo sapiens, UniProt O43364 129-215)
PITX2 = PITX2 (Homo sapiens, UniProt Q99697 72-157)
PROP1 [23] = biological target: PROP1 (Homo sapiens, UniProt O75360 56-141)
PROP1 [24] = biological target: PROP1 (Homo sapiens, UniProt O75360 56-141, R99H)
PROP1 [25] = biological target: PROP1 (Homo sapiens, UniProt O75360 56-141, F88S)
Sequence of PROP1 (Homo sapiens, UniProt O75360 56-141, F88S) (O75360 56-141 F88S): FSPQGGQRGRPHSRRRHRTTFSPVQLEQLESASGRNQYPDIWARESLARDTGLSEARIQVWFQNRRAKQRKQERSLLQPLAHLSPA

Sequence of PRRX1 (Homo sapiens, UniProt P54821 80-166, F113S) (P54821 80-166 F113S): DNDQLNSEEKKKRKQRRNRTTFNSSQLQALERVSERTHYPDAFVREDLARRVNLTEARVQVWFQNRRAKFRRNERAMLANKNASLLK
Sequence of PRRX1 (Homo sapiens, UniProt P54821 80-166) (P54821 80-166): as the sequence (P54821 80-166 F113S) above, with S34F counted along it
Sequence of ALX1 (Homo sapiens, UniProt Q15699 118-204, L144V) (Q15699 118-204 L144V): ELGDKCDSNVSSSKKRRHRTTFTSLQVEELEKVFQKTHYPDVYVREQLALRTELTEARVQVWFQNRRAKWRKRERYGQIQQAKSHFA
Sequence of PROP1 (Homo sapiens, UniProt O75360 56-141, R99H) (O75360 56-141 R99H): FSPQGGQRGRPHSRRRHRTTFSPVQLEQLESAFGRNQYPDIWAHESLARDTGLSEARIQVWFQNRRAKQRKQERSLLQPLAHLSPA
Sequence of PROP1 (Homo sapiens, UniProt O75360 56-141) (O75360 56-141): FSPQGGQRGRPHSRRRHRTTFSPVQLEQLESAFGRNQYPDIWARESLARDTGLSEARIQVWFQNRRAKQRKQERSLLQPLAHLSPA
Sequence of HOXA2 (Homo sapiens, UniProt O43364 129-215) (O43364 129-215): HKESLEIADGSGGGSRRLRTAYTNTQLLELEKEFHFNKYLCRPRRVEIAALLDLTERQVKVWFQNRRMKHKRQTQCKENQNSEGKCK
Sequence of ALX3 (Homo sapiens, UniProt O95076 139-225, L168V) (O95076 139-225 L168V): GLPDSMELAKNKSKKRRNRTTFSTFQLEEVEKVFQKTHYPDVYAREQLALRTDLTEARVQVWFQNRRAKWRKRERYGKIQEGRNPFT
Sequence of ALX1 (Homo sapiens, UniProt Q15699 118-204) (Q15699 118-204): as the sequence (Q15699 118-204 L144V) above, with V27L counted along it
Sequence of ALX1 (Homo sapiens, UniProt Q15699 118-204, L144R) (Q15699 118-204 L144R): as the sequence (Q15699 118-204 L144V) above, with V27R counted along it
Sequence of HOXA2 (Homo sapiens, UniProt O43364 129-215, R185K) (O43364 129-215 R185K): as the sequence (O43364 129-215) above, with R57K counted along it
Sequence of ALX3 (Homo sapiens, UniProt O95076 139-225, N203Q) (O95076 139-225 N203Q): as the sequence (O95076 139-225 L168V) above, with V30L, N65Q counted along it
Sequence of HOXA2 (Homo sapiens, UniProt O43364 129-215, Y150S) (O43364 129-215 Y150S): as the sequence (O43364 129-215) above, with Y22S counted along it
Sequence of HOXA2 (Homo sapiens, UniProt O43364 129-215, R185T) (O43364 129-215 R185T): as the sequence (O43364 129-215) above, with R57T counted along it
Sequence of ALX3 (Homo sapiens, UniProt O95076 139-225, L168Q) (O95076 139-225 L168Q): as the sequence (O95076 139-225 L168V) above, with V30Q counted along it
Sequence of ALX3 (Homo sapiens, UniProt O95076 139-225) (O95076 139-225): as the sequence (O95076 139-225 L168V) above, with V30L counted along it
Sequence of ALX3 (Homo sapiens, UniProt O95076 139-225, N203S) (O95076 139-225 N203S): as the sequence (O95076 139-225 L168V) above, with V30L, N65S counted along it

## CCTTCCCC
PAX4 [1]
  binding signal: 9.18 upbm affinity estimate (log intensity, higher = more binding, comparable within an allelic series)
PAX4 [2]
  binding signal: 9.26 upbm affinity estimate (log intensity, higher = more binding, comparable within an allelic series)
PAX4 [3]
  binding signal: 9.24 upbm affinity estimate (log intensity, higher = more binding, comparable within an allelic series)
PAX4 [4]
  binding signal: 9.11 upbm affinity estimate (log intensity, higher = more binding, comparable within an allelic series)
PAX4 [5]
  binding signal: 9.14 upbm affinity estimate (log intensity, higher = more binding, comparable within an allelic series)
PAX4 [6]
  binding signal: 9.24 upbm affinity estimate (log intensity, higher = more binding, comparable within an allelic series)

## TAGTATAA
PAX4 [1]
  binding signal: 10.7 upbm affinity estimate (log intensity, higher = more binding, comparable within an allelic series)
PAX4 [2]
  binding signal: 10.8 upbm affinity estimate (log intensity, higher = more binding, comparable within an allelic series)
PAX4 [3]
  binding signal: 10.8 upbm affinity estimate (log intensity, higher = more binding, comparable within an allelic series)
PAX4 [6]
  binding signal: 10.5 upbm affinity estimate (log intensity, higher = more binding, comparable within an allelic series)

## CTAATTCA
PAX4 [1]
  binding signal: 11.7 upbm affinity estimate (log intensity, higher = more binding, comparable within an allelic series)
PAX4 [2]
  binding signal: 12.2 upbm affinity estimate (log intensity, higher = more binding, comparable within an allelic series)
PAX4 [3]
  binding signal: 11.6 upbm affinity estimate (log intensity, higher = more binding, comparable within an allelic series)
PAX4 [4]
  binding signal: 10.5 upbm affinity estimate (log intensity, higher = more binding, comparable within an allelic series)
PAX4 [5]
  binding signal: 11 upbm affinity estimate (log intensity, higher = more binding, comparable within an allelic series)
PAX4 [6]
  binding signal: 11 upbm affinity estimate (log intensity, higher = more binding, comparable within an allelic series)

## ACTTTAAG
PRRX1 [7]
  binding signal: 10.1 upbm affinity estimate (log intensity, higher = more binding, comparable within an allelic series)
NKX2-6 [8]
  binding signal: 12.5 upbm affinity estimate (log intensity, higher = more binding, comparable within an allelic series)
NKX2-6 [9]
  binding signal: 10.3 upbm affinity estimate (log intensity, higher = more binding, comparable within an allelic series)
PRRX1 [10]
  binding signal: 10.8 upbm affinity estimate (log intensity, higher = more binding, comparable within an allelic series)

## ACCGAGGG
PRRX1 [7]
  binding signal: 8.94 upbm affinity estimate (log intensity, higher = more binding, comparable within an allelic series)
ALX1 [11]
  binding signal: 6.46 upbm affinity estimate (log intensity, higher = more binding, comparable within an allelic series)
ALX3 [12]
  binding signal: 7.64 upbm affinity estimate (log intensity, higher = more binding, comparable within an allelic series)
ALX1 [13]
  binding signal: 6.47 upbm affinity estimate (log intensity, higher = more binding, comparable within an allelic series)
ALX3 [14]
  binding signal: 7.78 upbm affinity estimate (log intensity, higher = more binding, comparable within an allelic series)
ALX3 [15]
  binding signal: 7.65 upbm affinity estimate (log intensity, higher = more binding, comparable within an allelic series)
ALX3 [16]
  binding signal: 7.64 upbm affinity estimate (log intensity, higher = more binding, comparable within an allelic series)
ALX1 [17]
  binding signal: 6.38 upbm affinity estimate (log intensity, higher = more binding, comparable within an allelic series)
ALX3 [18]
  binding signal: 7.63 upbm affinity estimate (log intensity, higher = more binding, comparable within an allelic series)
PRRX1 [10]
  binding signal: 9.32 upbm affinity estimate (log intensity, higher = more binding, comparable within an allelic series)

## AATAGGGT
PRRX1 [7]
  binding signal: 10.2 upbm affinity estimate (log intensity, higher = more binding, comparable within an allelic series)
PRRX1 [10]
  binding signal: 11.5 upbm affinity estimate (log intensity, higher = more binding, comparable within an allelic series)

## ACGCCGGA
PRRX1 [7]
  binding signal: 9.29 upbm affinity estimate (log intensity, higher = more binding, comparable within an allelic series)
HOXA2 [19]
  binding signal: 7.08 upbm affinity estimate (log intensity, higher = more binding, comparable within an allelic series)
HOXA2 [20]
  binding signal: 10.3 upbm affinity estimate (log intensity, higher = more binding, comparable within an allelic series)
HOXA2 [21]
  binding signal: 10.5 upbm affinity estimate (log intensity, higher = more binding, comparable within an allelic series)
PRRX1 [10]
  binding signal: 9.34 upbm affinity estimate (log intensity, higher = more binding, comparable within an allelic series)
HOXA2 [22]
  binding signal: 7.28 upbm affinity estimate (log intensity, higher = more binding, comparable within an allelic series)

## ACGTTGCG
PRRX1 [7]
  binding signal: 9.5 upbm affinity estimate (log intensity, higher = more binding, comparable within an allelic series)
PITX2
  binding signal: 7.94 upbm affinity estimate (log intensity, higher = more binding, comparable within an allelic series)
PRRX1 [10]
  binding signal: 9.22 upbm affinity estimate (log intensity, higher = more binding, comparable within an allelic series)

## GCCCGTCC
PRRX1 [7]
  binding signal: 9.26 upbm affinity estimate (log intensity, higher = more binding, comparable within an allelic series)
PROP1 [23]
  binding signal: 6.49 upbm affinity estimate (log intensity, higher = more binding, comparable within an allelic series)
PROP1 [24]
  binding signal: 6.5 upbm affinity estimate (log intensity, higher = more binding, comparable within an allelic series)
PROP1 [25]
  binding signal: 6.38 upbm affinity estimate (log intensity, higher = more binding, comparable within an allelic series)
PRRX1 [10]
  binding signal: 8.92 upbm affinity estimate (log intensity, higher = more binding, comparable within an allelic series)

## CAATTCCC
PRRX1 [7]
  binding signal: 9.81 upbm affinity estimate (log intensity, higher = more binding, comparable within an allelic series)
PRRX1 [10]
  binding signal: 11.3 upbm affinity estimate (log intensity, higher = more binding, comparable within an allelic series)
